Bioassay records: PubChem, Broad Institute
In the library only some 6.7% were active in any assay of this set; here they are far more common.
T cruzi growth-1 = inhibitors of T. cruzi proliferation | T. cruzi beta-gal in NIH3T3, GalScreen luminescence, 90 h | inhibition, % at 8.34 µM | hit rate 5.9% among 77,000 | AID 624255;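 active = mean inhibition above about 93%, with at least 55% of replicates each passing it, limit read from the data, passing the limit was not always enough; inconclusive = only one of those two conditions holds; inactive = neither condition holds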
C diff growth = inhibitors of Clostridium difficile growth; Clostridium difficile clinical isolate growth, OD600, 24 h; stronger effect = lower value; growth activity, negative = inhibition, % at 16 µg/mL (by protocol); hit rate 0.25% among 86,000;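 active = mean growth activity at or below -80% and every replicate also at or below -80%; inconclusive = mean at or below -80% but some replicate above -80%; inactive = mean growth activity above -80%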
Pf Dd2 inh = P. falciparum Dd2 growth inhibition | SYBR Green, 72 h; stronger effect = lower value | activity change, % at 10 µM | hit rate 2.3% among 94,000; in the data active = activity change below about -80%; inconclusive = no clear call, values can overlap the other calls
T cruzi growth-2 = inhibitors of T. cruzi proliferation | shares compounds with T cruzi growth-1 | T. cruzi beta-gal in NIH3T3, GalScreen luminescence, 90 h | inhibition, % at 8.35 µM | hit rate 72% among 5,600;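 active = mean replicate inhibition above about 95% and at least 55% of replicates individually reaching it, limit read from the data; inconclusive = only one of the two criteria is met; inactive = neither criterion is met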
T cruzi growth-3 = Trypanosoma cruzi proliferation inhibition | shares compounds with T cruzi growth-1 | T. cruzi beta-gal in NIH3T3, GalScreen luminescence, 90 h | inhibition, % at 2.09 µM | hit rate 21% among 5,600 | AID 651740;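 active = mean inhibition above about 95%, with at least 55% of replicates also reaching it, limit read from the data; inconclusive = meets just one of the two conditions; inactive = meets neither condition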
NIH3T3 tox = kills mouse NIH/3T3 fibroblasts; AID 651742; NIH/3T3 viability, CellTiter-Glo ATP luminescence, 90 h; hit rate 14% among 5,600; shares compounds with T cruzi growth-1; cytotoxicity (signal decrease), % at 8.35 µM;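 active = mean signal decrease across replicates above about 35% based on untreated-well scatter, with enough replicates individually passing, limit read from the data; inconclusive = no rule stated though some were filed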
NIH3T3 tox 2 = cytotoxicity in mouse NIH/3T3 fibroblasts; shares compounds with T cruzi growth-1; inhibition, % at 24.9 µM; hit rate 56% among 5,600; NIH/3T3 viability, CellTiter-Glo ATP luminescence, 90 h;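 active = mean loss of cell viability signal at or above a set limit, and enough replicates individually reaching it; inconclusive = meets only the mean limit or only the replicate share; inactive = meets neither condition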
A number is an active result; i = inactive; ? = inconclusive; nt = no result shown.

SMILES	T cruzi growth-1	C diff growth	Pf Dd2 inh	T cruzi growth-2	T cruzi growth-3	NIH3T3 tox	NIH3T3 tox 2
Cc1ccccc1S(=O)(=O)N1CCCCN2[C@H](C1)[C@H](c1ccc(-c3cccc(F)c3)cc1)[C@@H]2CO	103	i	i	103	106	i	57
C[C@H]1CN([C@@H](C)CO)S(=O)(=O)c2ccc(C3=CCCCC3)cc2O[C@H]1CN(C)C	i	nt	i	nt	nt	nt	nt
COc1ccc(NC(=O)N2CC[C@@H]3[C@@H](CO)N(C)c4ccc(Br)cc4[C@@H]32)cc1	i	i	i	nt	nt	nt	nt
CC(C)C#Cc1ccc([C@@H]2[C@@H](C#N)N(C(=O)C3CCC3)[C@H]2CO)cc1	?	i	i	101	i	i	33
CO[C@H]1CN(C)C(=O)c2ccc(NC(=O)Nc3cc(F)ccc3F)cc2OC[C@@H](C)NC[C@H]1C	i	nt	i	nt	nt	nt	nt
C[C@H]1CN([C@@H](C)CO)C(=O)c2cccc(NC(=O)Nc3ccccc3)c2O[C@H]1CN(C)Cc1ccc(C(=O)Nc2ccccc2N)cc1	i	i	i	nt	nt	nt	nt
CN1c2ccc(-c3cccc(C#N)c3)cc2[C@H]2[C@H](CCN2C(=O)CN2CCOCC2)[C@H]1CO	?	i	i	107.9	i	i	i
COCC#Cc1cnc2c(c1)C(=O)N([C@@H](C)CO)C[C@@H](C)[C@H](CN(C)C(=O)C1CC1)O2	112	nt	i	i	i	i	?
Cc1noc(C)c1S(=O)(=O)Nc1ccc2c(c1)C(=O)N([C@H](C)CO)C[C@H](C)[C@@H](CN(C)C(=O)Nc1ccccc1)OCCCC[C@H](C)O2	i	i	i	nt	nt	nt	nt
CC(C)NC(=O)Nc1cccc2c1O[C@@H](CN(C)Cc1ccc(Oc3ccccc3)cc1)[C@@H](C)CN([C@@H](C)CO)C2=O	i	i	i	nt	nt	nt	nt
C[C@@H]1CN([C@H](C)CO)C(=O)CCCn2nncc2CO[C@@H]1CN(C)Cc1cccnc1	i	i	i	nt	nt	nt	nt
O=C(CC1CC1)Nc1ccc2c(c1)[C@@H]1C[C@@H](CC(=O)NC3CCCC3)O[C@H](CO)[C@@H]1O2	i	nt	i	nt	nt	nt	nt
C[C@@H]1CN([C@H](C)CO)C(=O)c2cc(NC(=O)Nc3ccc(F)cc3)ccc2O[C@@H](C)CCCCO[C@H]1CN(C)S(=O)(=O)c1ccccc1	?	i	i	nt	nt	nt	nt
C[C@H](CO)N1C[C@H](C)[C@@H](CN(C)CC2CC2)Oc2c(NC(=O)c3ccncc3)cccc2C1=O	102	i	i	i	i	i	?
C[C@H]1CN([C@@H](C)CO)C(=O)c2cccc(NC(=O)Nc3ccc(C(F)(F)F)cc3)c2O[C@@H]1CN(C)S(=O)(=O)c1ccc(F)cc1	i	i	i	nt	nt	nt	nt
C[C@@H]1CN([C@H](C)CO)C(=O)c2cc(C#Cc3ccccc3)cnc2O[C@@H]1CN(C)S(=O)(=O)c1ccccc1F	i	i	i	nt	nt	nt	nt
C[C@@H]1CN([C@@H](C)CO)C(=O)Cc2cc(NC(=O)CCCN(C)C)ccc2O[C@H]1CN(C)C(=O)Nc1ccc(F)cc1	nt	i	i	nt	nt	nt	nt
C[C@H]1CCCCO[C@@H](CN(C)S(=O)(=O)c2ccc(F)cc2)[C@@H](C)CN([C@@H](C)CO)C(=O)c2cc(NS(=O)(=O)c3ccc(Cl)cc3)ccc2O1	99.8	i	i	103.8	?	i	i
C[C@H]1CN([C@@H](C)CO)S(=O)(=O)c2ccc(C#Cc3ccccn3)cc2O[C@H]1CN(C)Cc1cccc(F)c1	125.2	i	i	108.5	i	i	i
CN1c2ccc(C#Cc3cccnc3)cc2[C@H]2[C@H](CCN2C(=O)C2CCCCC2)[C@@H]1CO	i	i	i	nt	nt	nt	nt
COc1ccc(-c2ccc([C@H]3[C@@H](C#N)N(C(=O)C4CCCC4)[C@@H]3CO)cc2)cc1	106	i	i	i	i	i	i
Cc1cccc(S(=O)(=O)N2CC[C@@H]3[C@H]2c2cc(C#Cc4cccnc4)ccc2N[C@@H]3CO)c1	i	i	i	nt	nt	nt	nt
CC(C)CC#Cc1ccc2c(c1)O[C@@H](CN(C)C(=O)Cc1ccccc1)[C@@H](C)CN([C@@H](C)CO)S2(=O)=O	125.8	i	i	103.0	i	i	104.3
COCC(=O)N1CC[C@@H]2[C@@H](CO)N(C)c3ccc(-c4ccc(F)cc4)cc3[C@@H]21	i	i	i	nt	nt	nt	nt
C[C@H]1CN([C@@H](C)CO)C(=O)c2c(c3ccccc3n2C)-c2ccccc2CO[C@@H]1CN(C)C(=O)c1cc(Cl)cc(Cl)c1	nt	i	?	nt	nt	nt	nt
O=C(NCC[C@H]1CC[C@H](NC(=O)c2ccncc2)[C@H](CO)O1)Nc1ccc(Cl)cc1	i	i	i	nt	nt	nt	nt
